The supplement of paper PMC3334620
Whole data set: some 33,000 sequences, median “E-score (-0.5 to 0.5)” near -0.035, cut for the highest 2% near 0.34. What follows is part of a selection rich in the highest values, with near analogues and random picks from the rest.

The sequences below were run against T1, Mot3 (UniProt P54785) (assay: PBM E-score (8-mer binding enrichment) (E-score (-0.5 to 0.5)); higher = stronger / more preferred TF binding). Conditions: protein concentration: 200 nM; construct: GST-full length.
T1 sequence: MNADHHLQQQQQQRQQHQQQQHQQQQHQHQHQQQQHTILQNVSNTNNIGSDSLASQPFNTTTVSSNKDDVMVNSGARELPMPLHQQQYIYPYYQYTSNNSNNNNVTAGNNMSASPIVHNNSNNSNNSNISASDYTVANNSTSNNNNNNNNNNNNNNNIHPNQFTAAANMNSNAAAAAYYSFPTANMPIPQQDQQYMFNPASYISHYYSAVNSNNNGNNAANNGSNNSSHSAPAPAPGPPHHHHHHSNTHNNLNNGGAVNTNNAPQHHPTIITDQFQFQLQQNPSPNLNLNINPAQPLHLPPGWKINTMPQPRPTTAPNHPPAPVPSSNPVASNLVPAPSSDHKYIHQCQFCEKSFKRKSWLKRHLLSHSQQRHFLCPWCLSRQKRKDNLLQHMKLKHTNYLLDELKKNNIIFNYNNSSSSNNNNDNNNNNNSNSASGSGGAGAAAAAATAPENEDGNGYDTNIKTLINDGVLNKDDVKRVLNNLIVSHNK
Method in brief: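 Full-length yeast transcription factors or their DNA-binding domains, GST-tagged and expressed with PURExpress, were applied at about 100-200 nM to universal all-10-mer Agilent arrays. These arrays had been made double-stranded by primer extension on fresh or once-stripped slides. Detection used fluorescent anti-GST, normalisation used masliner, and E-scores for ungapped eight-base words pooled with reverse complements came from the Universal PBM Analysis Suite.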

Q: For GGAGGTAC, which “PBM E-score” value is on record?
A: Its value is 0.0528.

Q: Which “PBM E-score” value does the source give for ACCAAATC here?
A: The value was -0.166.

Q: TACATATA was tested. Which “PBM E-score” value did it give?
A: Its value is 0.317.

Q: With GTGCCTTA as the sequence, how does the “PBM E-score” value read?
A: The value was 0.49.

Q: With CCAACACG as the sequence, how does the “PBM E-score” value read?
A: The value was 0.299.

Q: How did the “PBM E-score” value turn out when CCTGTAAG was run?
A: Its value is 0.282.

Q: For AGAAGGCG, which “PBM E-score” value is on record?
A: The value was 0.27.

Q: How did the “PBM E-score” value turn out when GAACCCTC was run?
A: Its value is -0.176.

Q: Which “PBM E-score” value does the source give for CCTAGGAA here?
A: The value was 0.018.

Q: Which “PBM E-score” value does the source give for CTTCCCTA here?
A: The value was -0.206.

Q: CTGCCTAA was tested. Which “PBM E-score” value did it give?
A: The value was 0.258.

Q: Which “PBM E-score” value does the source give for TACATGAA here?
A: Its value is 0.375.

Q: With TGTCGACA as the sequence, how does the “PBM E-score” value read?
A: Its value is 0.111.

Q: AGGCACCG was tested. Which “PBM E-score” value did it give?
A: Its value is 0.491.

Q: How did the “PBM E-score” value turn out when AAAGGCGG was run?
A: Its value is 0.0743.

Q: With ACTTAAGG as the sequence, how does the “PBM E-score” value read?
A: The value was 0.157.

Q: With GGCGTGAA as the sequence, how does the “PBM E-score” value read?
A: Its value is -0.0959.

Q: With CAGCTCTA as the sequence, how does the “PBM E-score” value read?
A: The value was -0.168.

Q: CCGAATTC was tested. Which “PBM E-score” value did it give?
A: Its value is -0.242.

Q: How did the “PBM E-score” value turn out when GGTGCCAA was run?
A: The value was -0.14.

Q: Which “PBM E-score” value does the source give for GTGTAGTA here?
A: Its value is 0.292.

Q: Which “PBM E-score” value does the source give for AGCAGGCG here?
A: Its value is 0.148.

Q: How did the “PBM E-score” value turn out when CGAGACCC was run?
A: Its value is -0.0978.

Q: For TAGGCACA, which “PBM E-score” value is on record?
A: The value was 0.491.

Q: With CTAGACAC as the sequence, how does the “PBM E-score” value read?
A: Its value is 0.0958.

Q: With GCCTTGCA as the sequence, how does the “PBM E-score” value read?
A: Its value is -0.00236.

Q: For ACACTCCA, which “PBM E-score” value is on record?
A: Its value is -0.141.

Q: Which “PBM E-score” value does the source give for ATATGACG here?
A: The value was 0.0195.

Q: How did the “PBM E-score” value turn out when AAGCCCCT was run?
A: Its value is -0.195.

Q: How did the “PBM E-score” value turn out when ACGCTTCT was run?
A: The value was -0.0128.

Q: AATAGGAA was tested. Which “PBM E-score” value did it give?
A: The value was 0.415.

Q: For CAGGGACG, which “PBM E-score” value is on record?
A: The value was 0.0493.

Q: How did the “PBM E-score” value turn out when CAACTGAG was run?
A: Its value is 0.00667.

Q: For GGGAACGA, which “PBM E-score” value is on record?
A: The value was -0.122.

Q: Which “PBM E-score” value does the source give for CATTACAA here?
A: The value was 0.301.

Q: For ACACGCGT, which “PBM E-score” value is on record?
A: The value was 0.36.

Q: With GCATCGCA as the sequence, how does the “PBM E-score” value read?
A: The value was -0.36.

Q: Which “PBM E-score” value does the source give for ATTTAACG here?
A: Its value is 0.247.

Q: For CCTGTCGC, which “PBM E-score” value is on record?
A: Its value is -0.046.

Q: How did the “PBM E-score” value turn out when CCAGCTTC was run?
A: Its value is -0.187.

Q: Which “PBM E-score” value does the source give for AAATTGGA here?
A: The value was -0.0378.

Q: Which “PBM E-score” value does the source give for ATCATGTC here?
A: Its value is 0.245.

Q: With CTGAGGCA as the sequence, how does the “PBM E-score” value read?
A: The value was 0.257.

Q: For ATGCCTGA, which “PBM E-score” value is on record?
A: Its value is 0.376.

Q: With ATGTTTAG as the sequence, how does the “PBM E-score” value read?
A: Its value is 0.279.

Q: With GGAGACCC as the sequence, how does the “PBM E-score” value read?
A: The value was -0.0421.

Q: CACAGCTC was tested. Which “PBM E-score” value did it give?
A: The value was 0.0935.

Q: How did the “PBM E-score” value turn out when ACACGATC was run?
A: The value was 0.347.

Q: Which “PBM E-score” value does the source give for ACCTAAGC here?
A: The value was 0.0128.

Q: ACACGTTC was tested. Which “PBM E-score” value did it give?
A: Its value is 0.303.

Q: How did the “PBM E-score” value turn out when CGCTGTGC was run?
A: Its value is -0.0145.

Q: ACTGTGTC was tested. Which “PBM E-score” value did it give?
A: The value was 0.112.

Q: How did the “PBM E-score” value turn out when CATAGCGC was run?
A: The value was 0.0893.

Q: ATGTTTTA was tested. Which “PBM E-score” value did it give?
A: The value was 0.362.

Q: ATGTACAG was tested. Which “PBM E-score” value did it give?
A: Its value is 0.247.

Q: With CGTGTGTA as the sequence, how does the “PBM E-score” value read?
A: Its value is 0.349.

Q: AATGTGTA was tested. Which “PBM E-score” value did it give?
A: The value was 0.289.

Q: TAACATAA was tested. Which “PBM E-score” value did it give?
A: Its value is 0.341.

Q: How did the “PBM E-score” value turn out when CCATTGAA was run?
A: Its value is 0.0844.

Q: For CTTAAGAC, which “PBM E-score” value is on record?
A: The value was -0.0312.

Q: CGGCACTA was tested. Which “PBM E-score” value did it give?
A: Its value is -0.184.

Q: For ATGTATTG, which “PBM E-score” value is on record?
A: Its value is 0.303.

Q: With CACCCTTC as the sequence, how does the “PBM E-score” value read?
A: Its value is -0.121.

Q: CTCTGTGC was tested. Which “PBM E-score” value did it give?
A: The value was 0.00777.

Q: Which “PBM E-score” value does the source give for GGGCACAA here?
A: The value was 0.0559.

Q: Which “PBM E-score” value does the source give for CAGGCATA here?
A: The value was 0.319.

Q: Which “PBM E-score” value does the source give for CATACAGC here?
A: Its value is -0.19.

Q: AACTTGCC was tested. Which “PBM E-score” value did it give?
A: Its value is 0.204.

Q: How did the “PBM E-score” value turn out when ATACCTCG was run?
A: The value was 0.121.

Q: With ATTACCTG as the sequence, how does the “PBM E-score” value read?
A: The value was 0.336.

Q: ACGCTTAA was tested. Which “PBM E-score” value did it give?
A: Its value is 0.114.

Q: How did the “PBM E-score” value turn out when ATACACGC was run?
A: Its value is 0.37.

Q: How did the “PBM E-score” value turn out when TTAACGAA was run?
A: Its value is 0.128.

Q: Which “PBM E-score” value does the source give for ACACGTGA here?
A: The value was 0.273.

Q: For ATACATGC, which “PBM E-score” value is on record?
A: Its value is 0.361.

Q: How did the “PBM E-score” value turn out when CGTTTGTC was run?
A: The value was -0.0445.

Q: ACAACACA was tested. Which “PBM E-score” value did it give?
A: Its value is 0.337.

Q: GGGTACGA was tested. Which “PBM E-score” value did it give?
A: The value was -0.148.

Q: GCCCTTAC was tested. Which “PBM E-score” value did it give?
A: The value was -0.0326.

Q: For AACATGTG, which “PBM E-score” value is on record?
A: The value was 0.278.

Q: How did the “PBM E-score” value turn out when AACAGAAT was run?
A: Its value is 0.0192.

Q: With AATACACA as the sequence, how does the “PBM E-score” value read?
A: Its value is 0.389.

Q: CGAGGCAG was tested. Which “PBM E-score” value did it give?
A: Its value is -0.0696.

Q: How did the “PBM E-score” value turn out when ACCAGGCT was run?
A: Its value is -0.06.

Q: How did the “PBM E-score” value turn out when AGGTCGAG was run?
A: The value was -0.141.

Q: GCATGACA was tested. Which “PBM E-score” value did it give?
A: The value was 0.116.

Q: How did the “PBM E-score” value turn out when CATACACG was run?
A: The value was 0.316.
